# This is a sample that favours compounds with a hit; in the whole collection about 4% have one here.
# GBA mod: Glucocerebrosidase; purified enzyme, resorufin glucoside fluorescence (screen aimed at inhibitors), 20 min; Potency, µM; actives 1.1% (n = 48,000); AID 360, 2006; in the data active = potency below about 15 µM; inconclusive = mostly about 16 µM to 33 µM;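 also: the screen sought inhibitors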
#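 Normal human glucocerebrosidase (0.2 nM final) was assayed with resorufin β-D-glucopyranoside (30 uM final) in 50mM citric acid/KH2PO4, 10mM sodium taurocholate, 0.01% tween-20, pH 5.9. Compounds were titrated; fluorescence (Ex 548, Em 600) read after 20 min at RT.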
# HEK293 cAMP ctrl: qHTS Assay for Agonists of the Thyroid Stimulating Hormone Receptor: Activators of Intracellular cAMP Concentrations in Parental HEK 293; parental HEK293 CNG cAMP sensor, membrane potential fluorescence; actives 2.5% (n = 73,000); Potency, µM (highest dose often 57.1 µM), for inactives: at the highest dose activation, hits mostly activators; active = well fitted activation curve with a large enough effect; inconclusive = small, poorly fitted or top-dose-only effect; inactive = no such curve, though single readings can be large or run the other way; also: % of control where 0% means no effect; nearly all actives have a fitted effect of over 55% in size
#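 Counterscreen for endogenous-receptor signalling: CNG-channel HEK 293 cells report cAMP rise by membrane depolarization. After 60 min dye equilibration with 100 uM RO 20-1724, compounds incubated 30 min before bottom-read fluorescence at 590 nm.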
# PK Bst: Pyruvate Kinase. purified pyruvate kinase, luminescence ATP production; ribose 5-phosphate activator present at AC10. Potency, µM. actives 1.2% (n = 51,000); in the data active = potency below about 11 µM; inconclusive = mostly about 12 µM to 25 µM;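 the screen sought inhibitors and activators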;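 also: scaled between full activation by ribose 5 phosphate and full inhibition by luteolin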
# TSHR ag: qHTS Assay for Agonists of the Thyroid Stimulating Hormone Receptor | Thyrotropin receptor (Homo sapiens), P16473 | HEK293-CNG-TSHR cells (CNG channel as cAMP sensor), membrane potential dye, cAMP | Potency, µM (series often up to 57.1 µM), inactives show at the top dose activation, most hits filed as activators | actives 0.48% (n = 73,000) | AID 926, 2007; active = well fitted activation curve with a large enough effect in the main read-out, with a control signal flat, not every such curve was filed as active; inconclusive = small, poorly fitted or top-dose-only effect, or a change in a side signal; inactive = no such curve, though single readings can be large or run the other way; % of control where 0% means no effect;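 also: the control signal comes from parental cells without the receptor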
# Target sequence (P16473 whole entry, looked up): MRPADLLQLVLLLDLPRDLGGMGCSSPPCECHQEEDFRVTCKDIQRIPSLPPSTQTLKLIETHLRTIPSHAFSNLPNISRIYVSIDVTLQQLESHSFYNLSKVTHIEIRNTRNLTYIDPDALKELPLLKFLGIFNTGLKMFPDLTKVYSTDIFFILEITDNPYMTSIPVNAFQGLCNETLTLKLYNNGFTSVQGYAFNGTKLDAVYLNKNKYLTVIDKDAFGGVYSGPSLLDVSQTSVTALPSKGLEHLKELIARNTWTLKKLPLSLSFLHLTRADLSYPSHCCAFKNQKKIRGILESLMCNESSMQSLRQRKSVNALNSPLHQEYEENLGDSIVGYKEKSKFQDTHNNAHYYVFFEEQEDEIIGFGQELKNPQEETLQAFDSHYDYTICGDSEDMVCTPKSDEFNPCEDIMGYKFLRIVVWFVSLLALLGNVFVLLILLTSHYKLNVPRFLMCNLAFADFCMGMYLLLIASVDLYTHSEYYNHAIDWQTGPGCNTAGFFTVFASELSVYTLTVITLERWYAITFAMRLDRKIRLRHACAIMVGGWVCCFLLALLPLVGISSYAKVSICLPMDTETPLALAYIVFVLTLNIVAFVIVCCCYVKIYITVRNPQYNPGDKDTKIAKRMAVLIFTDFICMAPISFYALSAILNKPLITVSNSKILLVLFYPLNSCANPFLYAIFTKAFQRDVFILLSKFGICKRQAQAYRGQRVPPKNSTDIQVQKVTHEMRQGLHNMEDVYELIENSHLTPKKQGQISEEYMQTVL
#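 HEK 293 cells stably expressing TSHR and a modified CNG channel, with CNG-only parental cells as counterscreen, were preloaded 60 min at room temperature with membrane potential dye containing 100 uM RO 20-1724. Compound exposure was 30 min, and depolarization was read as fluorescence at 590 nm.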
# Active calls of the source: *; i = inactive; ? = inconclusive; nt = no result shown; ! = repeats disagree; [ ] = remark or other dose. Potency is read from the fitted curve at half-maximal effect.
SMILES,GBA mod,HEK293 cAMP ctrl,PK Bst,TSHR ag
CCOc1ccccc1C(=O)Nc1ccc2nc(N3CCN(c4ncccn4)CC3)cc(C)c2c1,>77,-20%,>57,-12%
N#C[C@H](c1ccccc1)N1CCCN([C@@H](C#N)c2ccccc2)C1c1ccccc1O (stereo partly specified),nt,-1%[11.4 µM],nt,7%[11.4 µM]
Nc1nc2nccc(-c3ccc(Cl)cc3)n2n1,>77,2%,6*,-8%
Cc1ccc(C)c2[nH]c(=O)c(CN(Cc3ccco3)C(=O)Nc3ccccc3)cc12,>77,20µM*,>57,?
COc1ccc(-c2ccc(-c3nnn(CC(=O)N4CCOCC4)n3)cc2)cc1,>77,2%,2.6*,1%
CN(C)CCN(C)C(=O)c1ccc(-n2c(=O)c(=O)[nH]c3ccccc32)cc1,nt,-6%,nt,4%
O=C(CN1CCCN(Cc2ccc(F)cc2Cl)C1=O)NCc1ccccc1,>77,9%,>57,25µM*
N#Cc1c(N)n(CCCN2CCOCC2)c2nc3ccccc3nc12,?,16%,>57,-2%
Cc1ccc2c(Cl)cc(Cl)c(OCC(=O)NC(=O)NCc3ccco3)c2n1,>77,21%,3.1*,10%
CCCC(c1nnnn1C1CCCC1)N1CCN(c2ccccc2F)CC1 (stereo unspecified),>77,5µM*,>57,?
CCCCCCn1cc(C(=O)O)c(=O)c2ccccc21,nt,nt,>11,nt
CCOC(=O)C(C)Sc1nnc(-c2ccccc2O)n1-c1ccc(C)cc1 (stereo unspecified),?,20µM*,>57,?
N#Cc1nc(COc2ccc(Br)cc2)oc1N1CCN(Cc2ccccc2)CC1,nt,nt,>26,nt
N[C@H](C(=O)O)[C@H](N)C(=O)O,nt,1%[11.4 µM],nt,8%[11.4 µM]
O=c1c2ccccc2nc(SCc2nnc(-c3ccccc3)o2)n1-c1ccc(F)cc1F,>77,?,>57,?
Cc1nnc(NC(=O)c2ccc(S(=O)(=O)N(C)Cc3ccccc3)cc2)o1,14*,-2%,>57,-4%
CCCn1c(=O)c2ccccc2n2c(SCC(=O)NCc3cccs3)nnc12,>77,20µM*,nt,?
C[C@@H]1C(=O)N(C)C(=O)c2nc[nH]c21,nt,4%,nt,3%
CCOc1cccc(-c2nnc3sc(COc4ccc(Cl)cc4)nn23)c1,>77,16µM*,>57,?
O=C(O)CCn1cnc2c(=S)nc[nH]c21,nt,2%[11.4 µM],nt,2%[11.4 µM]
Cc1ccc(C[C@H](Cc2nc3ccccc3[nH]2)c2nc3ccccc3[nH]2)cc1,nt,1%,nt,22%
CCc1ccc(CCC(=O)Nc2nnc(CC)s2)o1,12*,0%,>57,0%
O=C(O)[C@@H]1[C@@H](C(=O)NCc2ccncc2)[C@@H]2C=C[C@@H]1O2,nt,-2%[11.4 µM],nt,2%[11.4 µM]
N#Cc1c(/N=C/c2ccco2)sc2c1CCCCC2,>77,12%,0.52*,14%
Cc1ccc(S(=O)(=O)OC2CCN(C)CC2)cc1,nt,1%[11.4 µM],nt,-3%[11.4 µM]
SMILES,GBA mod,HEK293 cAMP ctrl,PK Bst,TSHR ag
CCN1CCN(c2c(Cl)cccc2NC(=O)c2ccco2)CC1,>77,2%,>57,8%
O=C(c1ccc(-c2ccccc2)cc1)N1CCN(c2ncccn2)CC1,>77,25µM*,>57,?
COc1ccc(Oc2ncc3nc(-c4cccc(C#N)c4)c(=O)n(Cc4cccc(OC)c4)c3n2)cc1,nt,25µM*,nt,?
FC(F)(F)c1ccccc1-c1nc(N2CCOCC2)c2ccccc2n1,nt,1µM*,nt,?
C=C1C[C@@]23C[C@]1(O)CC[C@@H]2[C@]12C=C[C@@H](O)[C@@](C)(C(=O)O1)[C@@H]2[C@@H]3C(=O)O,nt,7%,nt,6%
COc1ccc(-c2cc(C(=O)N3CCN(c4ccccn4)CC3)c3ccccc3n2)cc1,>77,8%,2.2*,nt
NCCC[C@@](N)(C(=O)O)C(F)F,nt,-5%,nt,9%
CCOC(=O)C1CCCN(Cc2ccc(OC)cc2OC)C1 (stereo unspecified),nt,32µM*,nt,?
CCC(=O)Nc1ccc2oc(-c3cccc(C)c3)nc2c1,nt,4%,2.1*,-6%
Cc1cccc(NC(=O)CN2C(=O)COc3ccc(Cl)cc32)c1,>77,22%,>57,15%
COc1cccc(C(=O)/C=C/Nc2cc(C)ccc2O)c1,>77,-25%,5.6*,-19%
CSc1nc2[nH]c3c(c2c2ncnn12)CCCC3,nt,nt,0.42*,nt
COc1ccc(O)c(/C=c2/sc3nc4cc(C)c(C)cc4n3c2=O)c1,>77,32µM*,>57,?
COc1cccc(Nc2ncc3ncc(=O)n(Cc4cccs4)c3n2)c1,nt,16µM*,nt,?
Cn1c(=O)c2cc(S(=O)(=O)N3CCN(c4cccc(C(F)(F)F)c4)CC3)ccc2n(C)c1=O,7.3*,?,>57,?
Cn1c(C(=O)N2CCCC(C(=O)NCc3cccs3)C2)cc2sccc21 (stereo unspecified),nt,4%,>57,25µM*
CCc1nnc(NC(=O)CSc2nnc(Cc3ccccc3)n2-c2ccccc2)s1,?,?,>57,?
O=C(O)Cn1c(=O)oc2cc(S(=O)(=O)NC3CCCCC3)ccc21,nt,9%,nt,3%
CCN(CC)CCCn1c(-c2ccccc2)nc2c(N3CCOCC3)nc(C)nc21,nt,25%,nt,15%
c1ccc(CN2CCC3(CC2)SSC2(CCN(Cc4ccccc4)CC2)SS3)cc1,nt,-5%[11.4 µM],nt,3%[11.4 µM]
CN(C)C(=O)c1ccc(-c2nc(Nc3ccc(F)cc3)c3ccccc3n2)cc1,nt,16%,nt,32µM*
Cc1nc(Nc2nc(-c3ccccc3)cc(=O)[nH]2)nc2ccccc12,nt,27%,5.1*,4%
Cc1ccc(S(=O)(=O)Oc2ccc(N=Nc3ccc(-c4ccc(N=Nc5c(O)ccc6cc(S(=O)(=O)O)cc(S(=O)(=O)O)c56)c(C)c4)cc3C)cc2)cc1,nt,12%,nt,4%
COc1ccc(OC)c(C(c2nnnn2Cc2ccccc2)N2CCN(C)CC2)c1 (stereo unspecified),>77,?,>57,?
COCC(=O)NCc1ccc2c(c1)OCO2,nt,13%,nt,-6%
SMILES,GBA mod,HEK293 cAMP ctrl,PK Bst,TSHR ag
O=c1[nH]c(-c2ccccc2O)nc2c1CCCC2,7.5*,?,>57,?
O=C(Nc1ccc(Nc2ccc3c(c2)C(=O)c2ccccc2C3=O)c2c1C(=O)c1ccccc1C2=O)c1ccccc1,nt,0%[11.4 µM],nt,-45%[11.4 µM]
CCC(C)(C(=O)NC1CCCC1)N(CC1CCCO1)C(=O)c1ccc2c(c1)OCO2 (stereo unspecified),>77,?,>57,?
CCN1CCN(C(=O)c2cnn3c(C(F)F)cc(-c4ccc(C)cc4)nc23)CC1,>77,16µM*,>57,?
CN(C)CN1C(=O)S/C(=C2/C(=O)N(CN(C)C)c3ccccc32)C1=O,nt,-7%[11.4 µM],nt,-4%[11.4 µM]
CCSc1nnc(-c2cccc(S(=O)(=O)N(C)C)c2)n1-c1cc(OC)ccc1OC,>77,5µM*,>57,?
C[C@@]12CCC(=O)C=C1CC[C@H]1[C@@H]2[C@@H](O)C[C@]2(C)[C@@H]1CC[C@@]2(O)C(=O)COC(=O)C1CCCC1,nt,11%[11.4 µM],nt,7%[11.4 µM]
C=CCn1c(SCc2nc3ccccc3c(=O)[nH]2)nnc1-c1cc2cc(Cl)ccc2o1,>77,32µM*,>57,?
Nc1nonc1-c1nc2ccccc2n1Cc1ccccc1,>77,25µM*,>57,?

# Screening results from PubChem BioAssay.
